Test results reported in PubChem BioAssay (Tox21).
Several values for one entry are separate records, joined by “and”; a condition that tells them apart may be missing. Equal values may be shown once. Results filed as inconclusive are left out. More than one record can exist for a structure, and the calls need not agree. Activity calls are given as the source filed them. Unless noted, the call rests on the fitted dose curve; in most records, active means well fitted curve in the direction sought with a large enough effect in the repeat runs; inconclusive means weak or mixed curves; inactive means no such curve, though single readings can be large; an effect the other way counts as inactive or inconclusive.

Key:
[1] = target: Thyrotropin receptor (Homo sapiens) (UniProt P16473); experiment: qHTS assay to identify small molecule agonists of the thyroid stimulating hormone receptor (TSHR) signaling pathway (AID 1224843; calls by dose curve; further: nearly all actives have a fitted effect of over 45% in size)
Chain of Thyrotropin receptor (Homo sapiens) (P16473 whole entry, looked up): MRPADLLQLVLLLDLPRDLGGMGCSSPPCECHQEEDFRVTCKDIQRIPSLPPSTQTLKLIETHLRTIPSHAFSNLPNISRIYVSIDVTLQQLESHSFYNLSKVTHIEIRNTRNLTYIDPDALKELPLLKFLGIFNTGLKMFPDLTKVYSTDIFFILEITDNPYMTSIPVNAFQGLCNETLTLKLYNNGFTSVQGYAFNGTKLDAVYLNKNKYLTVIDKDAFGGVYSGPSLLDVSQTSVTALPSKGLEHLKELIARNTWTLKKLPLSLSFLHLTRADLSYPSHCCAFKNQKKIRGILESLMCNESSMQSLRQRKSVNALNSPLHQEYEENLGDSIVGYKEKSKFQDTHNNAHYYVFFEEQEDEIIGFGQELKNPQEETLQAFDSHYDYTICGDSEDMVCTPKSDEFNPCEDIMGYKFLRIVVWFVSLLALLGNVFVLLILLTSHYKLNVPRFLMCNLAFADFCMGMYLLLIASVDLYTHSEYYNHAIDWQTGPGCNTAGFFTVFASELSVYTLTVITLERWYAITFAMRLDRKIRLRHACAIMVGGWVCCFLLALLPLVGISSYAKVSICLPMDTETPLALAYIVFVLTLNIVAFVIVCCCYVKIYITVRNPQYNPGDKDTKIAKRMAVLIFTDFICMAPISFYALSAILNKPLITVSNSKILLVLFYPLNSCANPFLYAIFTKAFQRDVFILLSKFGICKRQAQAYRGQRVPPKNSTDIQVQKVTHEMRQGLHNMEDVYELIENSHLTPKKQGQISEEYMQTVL
How it was run: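 Steps: seed 800 TSHR-HEK293 cells per well; add test compound and hold 30 min at ambient temperature; dispense cAMP-d2 then anti-cAMP cryptate; incubate 1 h at ambient; measure fluorescence intensity.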

[2] = qHTS assay to identify small molecule agonists of the hypoxia (HIF-1) signaling pathway (AID 1224846; active means well fitted activation curve with a large enough effect in the signal ratio in the repeat runs, not every such curve was filed as active; the % refers to the signal ratio)
How it was run: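 HRE-bla ME-180 beta-lactamase reporter cells in medium with 0.5% dialyzed FBS, pre-incubated 5 h then exposed to compounds 17 h at 37C, 5% CO2; reporter induction read with CCF4-AM FRET substrate.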

[3] = qHTS assay to identify small molecule agonists of H2AX - cell viability counter screen (AID 1224847; calls by dose curve; further: nearly all actives have a fitted effect of over 30% in size; further: potency means the concentration at half of the fitted maximal effect)
How it was run: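 CHO-K1 wt, 1000 cells/well, o/n 37C; cpds 15 conc, 3 h 37C, 0.76% DMSO; CellTiter-Glo, 30 min RT, luminescence.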

[4] = qHTS assay to identify small molecule antagonists of the estrogen related receptor (ERR) signaling pathway from Tox21 library (AID 1224848); further: nearly all actives have a fitted effect of over 50% in size; further: potency means the concentration at half of the fitted maximal effect
How it was run: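 Luminescent reporter read-out (ONE-Glo) from NTP's ERR cell line after 18 h treatment at 37 C with DMSO-dissolved Tox21 compounds; cells pre-plated 6 h beforehand at 2,000 per well.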

[5] = qHTS assay to identify small molecule agonists of the estrogen related receptor (ERR) signaling pathway from Tox21 library (AID 1224849; calls by dose curve; further: nearly all actives have a fitted effect of over 15% in size); details: ERR reporter cell line, ONE-Glo luciferase, 18 h
How it was run: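 ERR reporter cells (NTP line) pre-incubated 6 hours at 37 C, then exposed to compounds for 18 hours at 37 C. ONE-Glo luciferase luminescence was read after 30 minutes at room temperature.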

[6] = qHTS RealTime-Glo MT Cell Viability Assay in HepG2 cells - 24 hour (AID 1224867); further: nearly all actives have a fitted effect of over 50% in size
How it was run: (§1)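 Compound treatment began 5 h after plating HepG2 cells (600/well) with NanoLuc luciferase and prosubstrate. Plates stayed at 37 C for 40 h; luminescence was captured at six time points, 0 h through 40 h.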

[7] = qHTS RealTime-Glo MT Cell Viability Assay in HEK293 cells - 32 hour (AID 1224868); further: nearly all actives have a fitted effect of over 50% in size; further: potency means the concentration at half of the fitted maximal effect
How it was run: (§2)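 Quantitative high-throughput screen of the Tox21 10K library in HEK293: cells and RealTime-Glo reagents plated together, compound added at 5 h, luminescence monitored through 40 h at 37 C.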

[8] = A CellTox Green Cytotoxicity Assay to monitor cytotoxicity in HEK293 cells - 0 hour (AID 1224869); further: nearly all actives have a fitted effect of over 50% in size
How it was run: (§3)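 HEK293 cells, 600/well, were preincubated 5 hours and then exposed to compounds at 37 C for up to 40 hours. A cell-impermeant cyanine dye staining dead-cell DNA was read by fluorescence at 0, 8, 16, 24, 32 and 40 h time points.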

[9] = qHTS RealTime-Glo MT Cell Viability Assay in HepG2 cells - 40 hour (AID 1224870); further: nearly all actives have a fitted effect of over 50% in size
How it was run: (§4)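 HepG2 cells (600/well) mixed with RealTime-Glo MT reagent, settled 5 h at 37 C/5% CO2 before compound addition. Nonlytic NanoLuc luminescence from viable-cell prosubstrate reduction read repeatedly during 40 h treatment at 37 C.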

[10] = A CellTox Green Cytotoxicity Assay to monitor cytotoxicity in HEK293 cells - 40 hour (AID 1224871); further: nearly all actives have a fitted effect of over 45% in size
How it was run: as §3

[11] = qHTS RealTime-Glo MT Cell Viability Assay in HEK293 cells - 16 hour (AID 1224872); further: nearly all actives have a fitted effect of over 50% in size; further: potency means the concentration at half of the fitted maximal effect
How it was run: as §2

[12] = qHTS RealTime-Glo MT Cell Viability Assay in HepG2 cells - 8 hour (AID 1224873); further: nearly all actives have a fitted effect of over 55% in size
How it was run: as §4

[13] = qHTS RealTime-Glo MT Cell Viability Assay in HEK293 cells - 40 hour (AID 1224874); details: RealTime-Glo luminescence; max response: stronger effect = lower value; further: nearly all actives have a fitted effect of over 50% in size; further: potency means the concentration at half of the fitted maximal effect
How it was run: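 600 cells/well were plated with the nonlytic NanoLuc/prosubstrate reagent, pre-incubated 5 h, then given 23 nL of compound in DMSO. Incubation at 37 C for 40 h, with luminescence from viable-cell-reduced substrate read repeatedly from 0 h.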

[14] = A CellTox Green Cytotoxicity Assay to monitor cytotoxicity in HEK293 cells - 24 hour (AID 1224875); further: nearly all actives have a fitted effect of over 45% in size
How it was run: as §3

[15] = A CellTox Green Cytotoxicity Assay to monitor cytotoxicity in HepG2 cells - 16 hour (AID 1224876); further: nearly all actives have a fitted effect of over 45% in size
How it was run: (§5)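 HepG2 cells, 600/well, preincubated 5 h with CellTox Green dye, then exposed to Tox21 compounds in DMSO at 37 C for up to 40 h. Dead-cell DNA fluorescence read at the indicated time point.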

[16] = qHTS RealTime-Glo MT Cell Viability Assay in HepG2 cells - 32 hour (AID 1224877); further: nearly all actives have a fitted effect of over 55% in size
How it was run: as §1

[17] = A CellTox Green Cytotoxicity Assay to monitor cytotoxicity in HepG2 cells - 24 hour (AID 1224878); further: nearly all actives have a fitted effect of over 45% in size
How it was run: as §5

[18] = A CellTox Green Cytotoxicity Assay to monitor cytotoxicity in HepG2 cells - 40 hour (AID 1224879); further: nearly all actives have a fitted effect of over 40% in size
How it was run: as §5

[19] = qHTS assay to identify small molecule agonists of the hypoxia (HIF-1) signaling pathway - cell viability counter screen (AID 1224844; calls by dose curve; further: nearly all actives have a fitted effect of over 50% in size)
How it was run: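 HRE-bla ME-180 cells, 2,000/well in 0.5% dialyzed FBS medium, treated 17 h at 37C with compounds. Viability read in the same wells as the bla reporter, by CellTiter-Glo luminescence after 30 min at room temperature.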
On the % scale 0 is the no-effect control and ±100 the full control effect.

O=[N+]([O-])c1ccc2c(c1)Cc1ccccc1-2
inactive: Potency [1] | Potency [2] | Potency [3] | Potency [4] | activity change, positive = activation ([5]; at 92.4 µM (top of the series)) 1.03% and -0.93% | Potency [6] | Potency [7] | Potency [8] | Potency [9] | Potency [10] | Potency [11] | Potency [12] | max response [13] 0.388% and -3.63% | Potency [14] | Potency [15] | Potency [16] | Potency [17] | Potency [18]

Cc1cccc([N+](=O)[O-])c1C
inactive: Potency [19] | Potency [2] | Potency [3] | Potency [6] | Potency [7] | Potency [8] | Potency [9] | Potency [10] | Potency [11] | Potency [12] | max response [13] 2.52% and -15.5% | Potency [14] | Potency [16] | Potency [17] | Potency [18]

C=CC(C)(CCC=C(C)C)OC(C)=O (stereo unspecified)
inactive: Potency [1] | Potency [2] | Potency [3] | Potency [6] | Potency [7] | Potency [8] | Potency [9] | Potency [10] | Potency [11] | Potency [12] | max response [13] 4.78% and 0.789% | Potency [14] | Potency [16] | Potency [17] | Potency [18]

O=C(/C=C/c1ccccc1)OCc1ccccc1
inactive: Potency [19] | Potency [2] | Potency [3] | Potency [4] | Potency [6] | Potency [7] | Potency [8] | Potency [9] | Potency [10] | Potency [11] | Potency [12] | max response [13] 1.15% and -0.532% | Potency [14] | Potency [15] | Potency [16] | Potency [17] | Potency [18]

O=C(COc1ccc(Cl)cc1)N1CCN(Cc2ccc3c(c2)OCO3)CC1
38.9 µM (active) and inactive: Potency [11]
active: Potency [4] 27.3 µM and 18.8 µM | Potency [7] 43.6 µM | Potency [13] 38.9 µM
inactive: Potency [1] | Potency [2] | activity change, positive = activation ([5]; at 42.5 µM (top of the series)) -37.2% | activity change, positive = activation ([5]; at 92.4 µM (top of the series)) -59.3% | Potency [6] | Potency [8] | Potency [9] | Potency [10] | Potency [12] | Potency [14] | Potency [15] | Potency [16] | Potency [17] | Potency [18]
101 µM (active) and inactive: Potency [3]

O=CCc1ccccc1
inactive: Potency [2] | Potency [3] | Potency [7] | Potency [8] | Potency [10] | Potency [11] | Potency [12] | max response [13] 1.86% and -0.86% | Potency [14] | Potency [16] | Potency [17] | Potency [18]
